# The supplement of paper PMC8728848
# This is one part of a sample in which the strongest signals are shown more often than they occur.
# B1: LSectin (Mus musculus), Q8BNX1 (protein)
# chain: MNTGEYNKLGSAIEEVSRGQLGRWECYKQRLFFLVLALLVATVLWALILSTLLSSASSKLRVLLSHQDLLRTNASEQKMTLSSLKDDIGACRNCCSVTKAQLQTTLAEFKDIQAKLMEQESILKELQERVTQDLAKASRDRENIRSELFQALEAVKRQNSSCEQCPPSWLPFQGSCYYFSETQATWDTAQSYCGGQGAHLVIVRGLNEQGFLSQHTRGRGYWLGLRAVRHLNKIQGYRWVDGASLNFSHWNSGEPNDSRGHEDCIMMLHSGLWNDAPCTNERDGWICEKRSSCY
# Assays:
# Assay in all cases: glycan array binding signal (z-score within array); higher = stronger binding
# Details in all cases: glycan notation: IUPAC condensed, linker removed
# [1] = biological target: Fuc(a1-2)Gal(b1-3)GlcNAc(b1-2)Man(a1-3)[Fuc(a1-2)Gal(b1-3)GlcNAc(b1-2)Man(a1-6)]Man(b1-4)GlcNAc(b1-4)GlcNAc
# Method in brief: (§1)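 The Consortium for Functional Glycomics database supplied 3228 glycan arrays, of which those lacking an available protein sequence were dropped. The binding signal, a within-array Z-score, was averaged across arrays of the same protein sequence and across linkers. Negative scores can be read as non-binding.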
# [2] = biological target: Fuc(a1-2)Gal(b1-3)GlcNAc(b1-3)[Fuc(a1-3)[Gal(b1-4)]GlcNAc(b1-6)]Gal(b1-4)Glc
# Method in brief: as §1
# [3] = biological target: Fuc(a1-2)Gal(b1-3)GlcNAc(b1-3)[Gal(b1-4)GlcNAc(b1-6)]Gal(b1-4)Glc
# Method in brief: as §1
# Fuc(a1-2)[Gal(a1-3)]Gal = biological target: Fuc(a1-2)[Gal(a1-3)]Gal
# Method in brief: as §1
# [4] = biological target: Fuc(a1-2)[Gal(a1-3)]Gal(b1-4)[Fuc(a1-3)]Glc
# Method in brief: as §1
# [5] = biological target: Fuc(a1-2)[GalNAc(a1-3)]Gal(b1-4)GlcNAc
# Method in brief: as §1
# [6] = biological target: Fuc(a1-2)[GalNAc(a1-3)]Gal(b1-4)GlcNAc(b1-3)Gal(b1-4)GlcNAc
# Method in brief: as §1
# [7] = biological target: Fuc(a1-3)[Gal(b1-4)]GlcNAc(b1-2)Man(a1-3)[Fuc(a1-3)[Gal(b1-4)]GlcNAc(b1-2)Man(a1-6)]Man(b1-4)GlcNAc(b1-4)GlcNAc
# Method in brief: as §1
# [8] = biological target: Gal(a1-4)Gal(b1-4)GlcNAc(b1-2)Man(a1-3)[Gal(a1-4)Gal(b1-4)GlcNAc(b1-2)Man(a1-6)]Man(b1-4)GlcNAc(b1-4)GlcNAc
# Method in brief: as §1
# Gal(b1-3)GlcNAc = biological target: Gal(b1-3)GlcNAc
# Method in brief: as §1
# [9] = biological target: Gal(b1-3)GlcNAc(b1-3)Gal(b1-3)GlcNAc
# Method in brief: as §1
# [10] = biological target: Gal(b1-3)GlcNAc(b1-3)Gal(b1-4)GlcNAc
# Method in brief: as §1
# [11] = biological target: Gal(b1-3)[Fuc(a1-4)]GlcNAc(b1-3)Gal(b1-3)[Fuc(a1-4)]GlcNAc
# Method in brief: as §1
# [12] = biological target: Gal(b1-4)GlcNAc(b1-2)Man(a1-6)[GlcNAc(b1-2)Man(a1-3)]Man(b1-4)GlcNAc(b1-4)GlcNAc
# Method in brief: as §1
# [13] = biological target: Gal(b1-4)GlcNAc(b1-3)[Gal(b1-4)GlcNAc(b1-6)]GalNAc
# Method in brief: as §1
# Gal6S(b1-3)GlcNAc = biological target: Gal6S(b1-3)GlcNAc
# Method in brief: as §1
# [14] = biological target: GalNAc(a1-3)GalNAc(a1-3)Gal(a1-4)Gal(b1-4)GlcNAc
# Method in brief: as §1
# Glc(b1-4)Glc = biological target: Glc(b1-4)Glc
# Method in brief: as §1
# GlcA(b1-3)Gal = biological target: GlcA(b1-3)Gal
# Method in brief: as §1
# [15] = biological target: GlcNAc(a1-3)Gal(b1-4)GlcNAc
# Method in brief: as §1
# [16] = biological target: GlcNAc(b1-2)Man(a1-3)[GlcNAc(b1-2)Man(a1-6)]Man(b1-4)GlcNAc(b1-4)GlcNAc
# Method in brief: as §1
# [17] = biological target: GlcNAc(b1-2)Man(a1-3)[GlcNAc(b1-2)Man(a1-6)]Man(b1-4)GlcNAc(b1-4)[Fuc(a1-6)]GlcNAc
# Method in brief: as §1
# [18] = biological target: GlcNAc(b1-2)Man(a1-3)[GlcNAc(b1-4)][GlcNAc(b1-2)Man(a1-6)]Man(b1-4)GlcNAc(b1-4)GlcNAc
# Method in brief: as §1
# [19] = biological target: GlcNAc(b1-2)[GlcNAc(b1-6)]Man(a1-6)[GlcNAc(b1-2)Man(a1-3)]Man(b1-4)GlcNAc(b1-4)GlcNAc
# Method in brief: as §1
# [20] = biological target: GlcNAc(b1-2)[GlcNAc(b1-6)]Man(a1-6)[GlcNAc(b1-2)Man(a1-3)][GlcNAc(b1-4)]Man(b1-4)GlcNAc(b1-4)GlcNAc
# Method in brief: as §1
# GlcNAc(b1-3)Gal = biological target: GlcNAc(b1-3)Gal
# Method in brief: as §1
# GlcNAc3Prop(b1-4)GlcNAc = biological target: GlcNAc3Prop(b1-4)GlcNAc
# Method in brief: as §1
# [21] = biological target: Man(a1-3)[Man(a1-6)]Man(a1-6)[Man(a1-3)]Man(b1-4)GlcNAc(b1-4)GlcNAc
# Method in brief: as §1
# Neu5Ac(a2-3)Gal = biological target: Neu5Ac(a2-3)Gal
# Method in brief: as §1
# [22] = biological target: Neu5Ac(a2-3)Gal(b1-4)[Fuc(a1-3)]GlcNAc(b1-3)GalNAc
# Method in brief: as §1
binder,measurement,setting,value
B1,glycan array binding signal (z-score),[1],-0.18
same,glycan array binding signal (z-score),[2],-0.187
same,glycan array binding signal (z-score),[3],-0.188
same,glycan array binding signal (z-score),Fuc(a1-2)[Gal(a1-3)]Gal,-0.145
same,glycan array binding signal (z-score),[4],-0.124
same,glycan array binding signal (z-score),[5],-0.176
same,glycan array binding signal (z-score),[6],-0.185
same,glycan array binding signal (z-score),[7],-0.158
same,glycan array binding signal (z-score),[8],-0.18
same,glycan array binding signal (z-score),Gal(b1-3)GlcNAc,-0.132
same,glycan array binding signal (z-score),[9],-0.18
same,glycan array binding signal (z-score),[10],-0.175
same,glycan array binding signal (z-score),[11],-0.172
same,glycan array binding signal (z-score),[12],4.08
same,glycan array binding signal (z-score),[13],-0.192
same,glycan array binding signal (z-score),Gal6S(b1-3)GlcNAc,-0.188
same,glycan array binding signal (z-score),[14],-0.19
same,glycan array binding signal (z-score),Glc(b1-4)Glc,-0.17
same,glycan array binding signal (z-score),GlcA(b1-3)Gal,-0.169
same,glycan array binding signal (z-score),[15],-0.14
same,glycan array binding signal (z-score),[16],6.38
same,glycan array binding signal (z-score),[17],5.47
same,glycan array binding signal (z-score),[18],7.84
same,glycan array binding signal (z-score),[19],4.99
same,glycan array binding signal (z-score),[20],7.22
same,glycan array binding signal (z-score),GlcNAc(b1-3)Gal,-0.164
same,glycan array binding signal (z-score),GlcNAc3Prop(b1-4)GlcNAc,-0.168
same,glycan array binding signal (z-score),[21],-0.172
same,glycan array binding signal (z-score),Neu5Ac(a2-3)Gal,-0.148
same,glycan array binding signal (z-score),[22],-0.154
